Records with an inconclusive call do not appear. The source made the active and inactive calls. Calls follow the shape of the dose curve; as a rule, active = well fitted curve in the direction sought with a large enough effect; inconclusive = small, poorly fitted or top-dose-only effect, or another doubt; inactive = no such curve, though single readings can be large; an effect the other way counts as inactive or inconclusive.

A short description of experiment [1]: Quantitative High-Throughput drug screen in 47 multiple myeloma cell lines against the NCATS MIPE library collection: JIM3_ECACC cell viability assay (AID 1918963; also: nearly all actives have a fitted effect of over 35% in size; also: potency is read from the fitted curve at half-maximal effect). Summed up:
(§1)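 Viability readout: CellTiter-Glo luminescence following 5 min room-temperature incubation with reagent. Prior exposure: 48 h, 37C, humidified 5% CO2, 500 cells per well.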

Experiment [2] can be described thus: Quantitative High-Throughput drug screen in 47 multiple myeloma cell lines against the NCATS MIPE library collection: JIM1_ECACC cell viability assay (AID 1918964; also: potency is read from the fitted curve at half-maximal effect). The method in brief:
(§2)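 Primary qHTS used for cherry-picking: cells at 500/well, library compounds for 48 h (37C, 5% CO2), luminescent ATP assay.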

Experiment [3] can be described thus: Quantitative High-Throughput drug screen in 47 multiple myeloma cell lines against the NCATS MIPE library collection: INA6_PLB cell viability assay (AID 1918965; also: nearly all actives have a fitted effect of over 55% in size; also: potency is read from the fitted curve at half-maximal effect). Summed up: (§3)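 Approved and investigational drugs from MIPE 4.0 were added by pin tool to 500 cells per well. After 48 hours at 37C, ATP-based CellTiter-Glo luminescence indicated remaining viability.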

Experiment [4] in a line: Quantitative High-Throughput drug screen in 47 multiple myeloma cell lines against the NCATS MIPE library collection: JJN3_DSMZ cell viability assay (AID 1918966; also: nearly all actives have a fitted effect of over 50% in size; also: potency is read from the fitted curve at half-maximal effect). The method in brief: as §2
A short description of experiment [5]: Quantitative High-Throughput drug screen in 47 multiple myeloma cell lines against the NCATS MIPE library collection: H1112_PLB cell viability assay (AID 1918967; also: nearly all actives have a fitted effect of over 30% in size; also: potency is read from the fitted curve at half-maximal effect). The method in brief:
as §2

Experiment [6] in a line: Quantitative High-Throughput drug screen in 47 multiple myeloma cell lines against the NCATS MIPE library collection: Karpas25_ECACC cell viability assay (AID 1918968; also: nearly all actives have a fitted effect of over 35% in size; also: potency is read from the fitted curve at half-maximal effect). The method in brief:
as §2

Experiment [7] in a line: Quantitative High-Throughput drug screen in 47 multiple myeloma cell lines against the NCATS MIPE library collection: KMS27_JCRB cell viability assay (AID 1918970). Also: nearly all actives have a fitted effect of over 30% in size. Also: potency is read from the fitted curve at half-maximal effect. The settings on record: KMS27 myeloma cells, CellTiter-Glo ATP viability, 48 h; viability (% of DMSO): at 45.8 µM (top of the series). The method in brief:
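CellTiter-Glo luminescence after 48 h drug exposure at 37 °C; 500 cells/well, 1536-well format, pin-tool compound addition; DMSO = 100%, media-only = 0% viability.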

A short description of experiment [8]: Quantitative High-Throughput drug screen in 47 multiple myeloma cell lines against the NCATS MIPE library collection: KMS12BM_JCRB cell viability assay (AID 1918971). Also: nearly all actives have a fitted effect of over 35% in size. Also: potency is read from the fitted curve at half-maximal effect. The method in brief:
(§4)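 Steps: seed 500 cells per well; pin-transfer MIPE 4.0 library; incubate 48 h at 37C, 5% CO2, humidified; add CellTiter-Glo, 5 min room temperature; read luminescence.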

The nature of experiment [9]: Quantitative High-Throughput drug screen in 47 multiple myeloma cell lines against the NCATS MIPE library collection: KMS12PE_JCRB cell viability assay (AID 1918972). Also: nearly all actives have a fitted effect of over 30% in size. Also: potency is read from the fitted curve at half-maximal effect. The method in brief: as §3
Experiment [10] in a line: Quantitative High-Throughput drug screen in 47 multiple myeloma cell lines against the NCATS MIPE library collection: KMS20_JCRB cell viability assay (AID 1918973). Also: nearly all actives have a fitted effect of over 45% in size. Also: potency is read from the fitted curve at half-maximal effect. Summed up:
as §2

The nature of experiment [11]: Quantitative High-Throughput drug screen in 47 multiple myeloma cell lines against the NCATS MIPE library collection: KMS26_JCRB cell viability assay (AID 1918975). Also: nearly all actives have a fitted effect of over 45% in size. Also: potency is read from the fitted curve at half-maximal effect. The method in brief:
as §4

Experiment [12] in a line: Quantitative High-Throughput drug screen in 47 multiple myeloma cell lines against the NCATS MIPE library collection: MMM1_PLB cell viability assay (AID 1918976). Also: nearly all actives have a fitted effect of over 35% in size. Also: potency is read from the fitted curve at half-maximal effect. Summed up: (§5)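 MIPE 4.0 approved/investigational drugs; 500 cells/well; 48 h 37 °C humidified 5% CO2; CTG luminescence readout; DMSO = 100%, media = 0% viability.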
The nature of experiment [13]: Quantitative High-Throughput drug screen in 47 multiple myeloma cell lines against the NCATS MIPE library collection: MOLP8_DSMZ cell viability assay (AID 1918977). Also: nearly all actives have a fitted effect of over 45% in size. Also: potency is read from the fitted curve at half-maximal effect. The method in brief:
as §5

Experiment [14] in a line: Quantitative High-Throughput drug screen in 47 multiple myeloma cell lines against the NCATS MIPE library collection: NCIH929_DSMZ cell viability assay (AID 1918978). Also: nearly all actives have a fitted effect of over 35% in size. Also: potency is read from the fitted curve at half-maximal effect. The method in brief: as §5
Experiment [15] is described as follows: Quantitative High-Throughput drug screen in 47 multiple myeloma cell lines against the NCATS MIPE library collection: OCIMY1_PLB cell viability assay (AID 1918979). Also: nearly all actives have a fitted effect of over 35% in size. Also: potency is read from the fitted curve at half-maximal effect. Summed up: as §5
Experiment [16] can be described thus: Quantitative High-Throughput drug screen in 47 multiple myeloma cell lines against the NCATS MIPE library collection: MM1S_ATCC cell viability assay (AID 1918980). Also: potency is read from the fitted curve at half-maximal effect; nearly all actives have a fitted effect of over 45% in size. The method in brief:
as §5

A short description of experiment [17]: Quantitative High-Throughput drug screen in 47 multiple myeloma cell lines against the NCATS MIPE library collection: MM1R_ATCC cell viability assay (AID 1918981). Also: nearly all actives have a fitted effect of over 35% in size. Also: potency is read from the fitted curve at half-maximal effect. The method in brief:
as §5

A short description of experiment [18]: Quantitative High-Throughput drug screen in 47 multiple myeloma cell lines against the NCATS MIPE library collection: KHM11_PLB cell viability assay (AID 1918962). Also: nearly all actives have a fitted effect of over 35% in size. Also: potency is read from the fitted curve at half-maximal effect. Summed up:
as §1

Experiment [19] can be described thus: Quantitative High-Throughput drug screen in 47 multiple myeloma cell lines against the NCATS MIPE library collection: KMS21BM_JCRB cell viability assay (AID 1918974). The conditions noted are these: ATP luminescence, 48 h; viability: at 45.8 µM (top of the series). Summed up:
as §2

Take `CC(C)C[C@H](NC(=O)[C@@H](NC(=O)c1cccc(-c2ccccc2)n1)[C@@H](C)O)B(O)O`: the Potency in [1] was 0.0372 µM (active); in experiment [2] it was 0.0105 µM (active); in experiment [3], 0.001 µM (active); in experiment [4] it was 0.0418 µM (active); in experiment [5] it was 0.0332 µM (active); in experiment [6], 0.0132 µM (active). For the same compound, the Potency in experiment [7] was 0.0235 µM (active); in [8], 0.0372 µM (active); in [9] it was 0.0105 µM (active); in experiment [10] it was 0.0332 µM (active); in [11], 0.0418 µM (active); in [12], 3.72 µM (active). Moreover, the Potency in experiment [13] is 0.0296 µM (active); in [14], 0.0118 µM (active); in experiment [15], 0.0166 µM (active); in experiment [16] it was 0.0132 µM (active); in experiment [17] it was 0.0132 µM (active).
As to `C=C1C(=CC=C2CCC[C@]3(C)[C@@H]([C@H](C)CCCC(C)(C)O)CC[C@@H]23)C[C@@H](O)C[C@@H]1O`, the Potency in experiment [18] is 10.5 µM (active); in experiment [2], 5.26 µM (active); in experiment [3], 5.9 µM (active); in experiment [5], 7.43 µM (active); in [6], 5.9 µM (active); in [7], 1.66 µM (active). The Potency was 20.9 µM (active) in experiment [8]; 6.62 µM (active) in [9]; 18.7 µM (active) in experiment [11]; 20.9 µM (active) in [12]; 16.6 µM (active) in [13]; 3.72 µM (active) in experiment [14]. The Potency is 1.48 µM (active) in experiment [16] and 18.7 µM (active) in [17]. For the same compound, in experiment [15], the Potency entry is “inactive”.
For the compound `O=C(C=CC=Cc1ccc2c(c1)OCO2)N1CCCCC1`, the Potency entry in experiment [18], in experiment [1], in experiment [4], in [5], in experiment [8] and in [13] was “inactive” throughout. Besides, the Potency entry in experiment [14] and in experiment [15] was “inactive” in each case. For the same compound, the Potency in [9] was 16.6 µM (active).
Turning to `C[C@]12C=CC(=O)N[C@@H]1CC[C@H]1[C@H]3CC[C@@H](C(=O)Nc4cc(C(F)(F)F)ccc4C(F)(F)F)[C@@]3(C)CC[C@@H]12`, the Potency entry in experiment [18], in experiment [1], in experiment [7] and in experiment [9] was “inactive” each time. Also, the Potency in experiment [4] was 18.7 µM (active); in experiment [5], 13.2 µM (active); in [6], 11.8 µM (active); in [8], 20.9 µM (active).
For `C[C@@H]1C(=O)O[C@H]2CC34[C@H]5C[C@@H](C(C)(C)C)C36[C@H](OC(=O)[C@@H]6O)O[C@@]4(C(=O)O5)[C@]21O` (stereo partly specified), the Potency result in experiment [1], in [2], in experiment [3], in experiment [5], in experiment [6] and in experiment [8] was “inactive” each time. Moreover, the Potency entry in [9], in [10], in [11], in experiment [13], in experiment [14] and in experiment [17] was “inactive” in each case.
For the compound `c1coc(CNc2ncnc3nc[nH]c23)c1`, the Potency entry in experiment [18], in experiment [3], in experiment [5], in [6], in experiment [10] and in experiment [11] was “inactive” in each case. For the same compound, the Potency entry in experiment [14], in experiment [15] and in experiment [17] was “inactive” in each case. In addition, the Potency in experiment [12] is 1.87 µM (active).
`CCCCC(=O)O[C@]1(C(=O)CO)[C@@H](C)C[C@H]2[C@@H]3CCC4=CC(=O)C=C[C@]4(C)[C@@]3(F)[C@@H](O)C[C@@]21C`: the Potency result in experiment [18], in [1], in experiment [8], in [11], in experiment [12] and in [14] was “inactive” in each case. The Potency result in [15] and in experiment [17] was “inactive” in each case. The values for the Potency in experiment [6], in experiment [7] and in experiment [13] were 0.0148 µM (active), 11.8 µM (active) and 0.526 µM (active), respectively. For the same compound, in experiment [19], the viability was 131% (active).
As for `CCc1nc(-c2cccc(C)c2)c(-c2ccnc(NC(=O)c3ccccc3)c2)s1`, the Potency is 0.935 µM (active) in experiment [18]; 9.35 µM (active) in experiment [2]; 16.6 µM (active) in experiment [3]; 14.8 µM (active) in experiment [5]; 6.62 µM (active) in [9]; 16.6 µM (active) in [12]. Also, in [16], the Potency is 20.9 µM (active). Further, the Potency entry in experiment [7] was “inactive”.

(Values after PubChem BioAssay (NCATS).)
